# Molecular target: T1, ETS1 (UniProt P14921)
# T1 sequence: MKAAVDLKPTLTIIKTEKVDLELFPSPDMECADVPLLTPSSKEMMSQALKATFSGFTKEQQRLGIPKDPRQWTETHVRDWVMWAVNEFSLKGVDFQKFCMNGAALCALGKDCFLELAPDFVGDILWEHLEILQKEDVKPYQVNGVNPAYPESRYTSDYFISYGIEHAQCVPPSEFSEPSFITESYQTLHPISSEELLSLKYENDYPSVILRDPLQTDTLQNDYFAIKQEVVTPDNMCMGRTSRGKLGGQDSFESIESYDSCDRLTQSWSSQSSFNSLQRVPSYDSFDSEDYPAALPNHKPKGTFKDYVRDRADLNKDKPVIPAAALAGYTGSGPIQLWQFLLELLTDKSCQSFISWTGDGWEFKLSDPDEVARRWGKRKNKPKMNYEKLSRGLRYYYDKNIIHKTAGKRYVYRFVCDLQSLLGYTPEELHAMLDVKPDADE
# Experiment: ETS1 binding intensity (PBM fluorescence) in presence of RUNX1, normalised to ETS1-only experiment (arbitrary fluorescence units); higher = stronger binding
# Details: ETS1 concentration 1 nM; RUNX1 concentration 25 nM
# 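Wherever RUNX1 binding intensity (PBM fluorescence) in presence of ETS1, normalised to RUNX1-only experiment is given: Full-length recombinant human ETS1 or RUNX1 bound to double-stranded 36-bp genomic probes on microarrays, detected by protein-specific primary antibody and Alexa488 secondary, spot fluorescence as median of four replicate spots.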
row,Sequence,ETS1 binding intensity
1,TGCACGGTAAGCAGGAAGCTGCGGCCGAGCTGAGTC,3120
2,CAGGGTGGAAACAGGAAGAGAAACCACACTTAACCT,7190
3,ACCAGAAGCACTGCAGGATGTGGTATCAAGACGCCT,6680
4,GTTCATCCAGGAAACCCCAACCCAGTGCCGCAGTAT,464
5,GACAGGAAGTGACCTCAATTTCCCCGGCCACAGAAA,4280
6,CCTAGAACCGGAAGAGAAAGGGGCTGCGGTGCAGCA,6270
7,AGGGTGTGGAGGAAGTGGCTTACAACCACTTTGTCT,1500
8,CTGCCCAGCCACTTCCTGCCCAACCACAGACTGACA,4910
9,CTTAGTGGGGCAGGATGTGGTCAGGGAAGCTGATCT,29900
10,TGTGTCACTTCCCTATCTGTTGCGGTTGTTCACTCC,841
11,ACTTCACTTCCCAACCTCCCCTGTGGTTAGGTGTGG,548
12,CCTCACAGGGACTTCCTTCCCCGCGGTTCAGGAATC,577
13,ACAGATCCAAGGAAGCATATCCCGCAAGCAACTGTT,589
14,TCCAGGCATTTCCCCCATGTTGGCTCACCGCACTAT,594
15,AACAAACCGGATGGGGTTCCCACCCGCAATCTTGTC,4570
16,TATGGGGCCGGAAGCCATTCACCACAAACACTGTGT,9050
17,CCAAAATTGCCACGGAAACCACATCTTTCAGGCGAG,687
18,AGAACAGCAGGAAATAAATACCCACCTCAGGACTGC,1050
19,ACTGCTTGATTTTCAGGAAGTGGTAAAGTGGCAGGT,9050
20,GCTGATAAAACAGGATGTGGTAAAGAAGCCGGCCAA,18000

row,Sequence,ETS1 binding intensity
1,GGATTAGAACTGCTTCCTCCTGTGGTTTACCAGAAA,595
2,TTTATCATGAATGCAGGATGTGGGCAAACTCGCATC,6100
3,CTGTCCGCGACATCCGGGACCTGCGGGACCGCCGAT,1470
4,ACCCTACTTCCGTTGCTGTGTTGCGGAGGTGACCTA,1240
5,CGAGTAGAGATAGCAGGAAGTGGTTTATTCTGAGGT,12600
6,TCCGGAAATAGATAATATCTAGTTAAACCTCAAAAT,2850
7,CGGTGGCTTCCGGCCCATGGCGGTGGTTGGTGACTC,953
8,CGCCTGCCCCACTTCCGCCCGGACCCGCAGCCCCTA,3210
9,ACGTTTCGGGGTTTCCGGGCCAGCGGTTTCGGGCGC,1140
10,AGGGACCCGGATGTCTGGTCTGCGGCTGCTCCTCTA,2120
11,TCTTCAGGCGTCTTTCCGGTGGTGGTCGTTTTTGCT,1330
12,AAAGACAGGATGTGGGGGAGTGAGCCACAAGGGCCC,1720
13,GCAGCATTTCCTGACTTCTTCGCCCCTGTGGTTGCA,480
14,GCCGGTGAGGGCGGAAGTGGTAAGACTGACGTGTCC,8740
15,AATATACGGTGAGGATGTGGGCAAAAAACAAAGAGG,1270
16,AAACCAGAGGAAGTGGATTCCAACCACAAACCTCAC,4210
17,TCATATCCGGCAGGAATGGGTTTTGTGGCTTTGTGC,1400
18,GCCCGCCCCGGAAGTGCAAACTGTGTGGTCTGGCAG,7090
19,ACTTTAATAGAGTCCGGATGCGGTTAGGCTGACAGA,30400
20,ATCATCTAGGAGACAGGATGTGGTTAGGGTGTTAAA,59800

# Molecular target: RUNX1 (UniProt Q01196)
# Sequence (Q01196 whole entry): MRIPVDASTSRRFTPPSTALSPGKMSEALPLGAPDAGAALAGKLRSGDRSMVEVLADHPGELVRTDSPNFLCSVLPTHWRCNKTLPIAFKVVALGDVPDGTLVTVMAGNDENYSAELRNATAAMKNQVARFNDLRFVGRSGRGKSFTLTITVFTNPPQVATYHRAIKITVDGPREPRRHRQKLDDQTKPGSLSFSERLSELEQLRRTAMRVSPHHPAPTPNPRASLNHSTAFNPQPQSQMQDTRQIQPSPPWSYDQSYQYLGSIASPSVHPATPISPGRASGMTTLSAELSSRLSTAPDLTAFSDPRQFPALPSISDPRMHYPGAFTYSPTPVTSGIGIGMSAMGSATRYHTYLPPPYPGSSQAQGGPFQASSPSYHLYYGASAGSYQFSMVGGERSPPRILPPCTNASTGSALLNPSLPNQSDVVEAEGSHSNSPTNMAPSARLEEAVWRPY
# Experiment: RUNX1 binding intensity (PBM fluorescence) in presence of ETS1, normalised to RUNX1-only experiment (arbitrary fluorescence units); higher = stronger binding
# Details: RUNX1 concentration 2 nM; ETS1 concentration 25 nM
# Description: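 Cooperative gcPBM on 36-bp genomic probes with neighbouring ETS1 and RUNX1 sites. Recombinant human RUNX1 (2 nM) was incubated alone or with ETS1 (25 nM) and detected with anti-RUNX1 antibody plus Alexa488 secondary. Values are medians over 4 replicate spots; the RUNX1+ETS1 data were normalised to the RUNX1-only data. The probes sit in constant array flanks that are not printed.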
row,Sequence,RUNX1 binding intensity
1,TGCACGGTAAGCAGGAAGCTGCGGCCGAGCTGAGTC,1030
2,CAGGGTGGAAACAGGAAGAGAAACCACACTTAACCT,1070
3,ACCAGAAGCACTGCAGGATGTGGTATCAAGACGCCT,1160
4,GTTCATCCAGGAAACCCCAACCCAGTGCCGCAGTAT,1080
5,GACAGGAAGTGACCTCAATTTCCCCGGCCACAGAAA,1770
6,CCTAGAACCGGAAGAGAAAGGGGCTGCGGTGCAGCA,1420
7,AGGGTGTGGAGGAAGTGGCTTACAACCACTTTGTCT,1090
8,CTGCCCAGCCACTTCCTGCCCAACCACAGACTGACA,6000
9,CTTAGTGGGGCAGGATGTGGTCAGGGAAGCTGATCT,7670
10,TGTGTCACTTCCCTATCTGTTGCGGTTGTTCACTCC,2930
11,ACTTCACTTCCCAACCTCCCCTGTGGTTAGGTGTGG,1220
12,CCTCACAGGGACTTCCTTCCCCGCGGTTCAGGAATC,1100
13,ACAGATCCAAGGAAGCATATCCCGCAAGCAACTGTT,875
14,TCCAGGCATTTCCCCCATGTTGGCTCACCGCACTAT,1290
15,AACAAACCGGATGGGGTTCCCACCCGCAATCTTGTC,1970
16,TATGGGGCCGGAAGCCATTCACCACAAACACTGTGT,3610
17,CCAAAATTGCCACGGAAACCACATCTTTCAGGCGAG,1620
18,AGAACAGCAGGAAATAAATACCCACCTCAGGACTGC,887
19,ACTGCTTGATTTTCAGGAAGTGGTAAAGTGGCAGGT,957
20,GCTGATAAAACAGGATGTGGTAAAGAAGCCGGCCAA,8590

row,Sequence,RUNX1 binding intensity
1,GGATTAGAACTGCTTCCTCCTGTGGTTTACCAGAAA,1840
2,TTTATCATGAATGCAGGATGTGGGCAAACTCGCATC,1060
3,CTGTCCGCGACATCCGGGACCTGCGGGACCGCCGAT,1760
4,ACCCTACTTCCGTTGCTGTGTTGCGGAGGTGACCTA,1700
5,CGAGTAGAGATAGCAGGAAGTGGTTTATTCTGAGGT,1800
6,TCCGGAAATAGATAATATCTAGTTAAACCTCAAAAT,965
7,CGGTGGCTTCCGGCCCATGGCGGTGGTTGGTGACTC,1840
8,CGCCTGCCCCACTTCCGCCCGGACCCGCAGCCCCTA,3610
9,ACGTTTCGGGGTTTCCGGGCCAGCGGTTTCGGGCGC,2050
10,AGGGACCCGGATGTCTGGTCTGCGGCTGCTCCTCTA,1250
11,TCTTCAGGCGTCTTTCCGGTGGTGGTCGTTTTTGCT,1390
12,AAAGACAGGATGTGGGGGAGTGAGCCACAAGGGCCC,2080
13,GCAGCATTTCCTGACTTCTTCGCCCCTGTGGTTGCA,1690
14,GCCGGTGAGGGCGGAAGTGGTAAGACTGACGTGTCC,2490
15,AATATACGGTGAGGATGTGGGCAAAAAACAAAGAGG,965
16,AAACCAGAGGAAGTGGATTCCAACCACAAACCTCAC,2100
17,TCATATCCGGCAGGAATGGGTTTTGTGGCTTTGTGC,3620
18,GCCCGCCCCGGAAGTGCAAACTGTGTGGTCTGGCAG,1330
19,ACTTTAATAGAGTCCGGATGCGGTTAGGCTGACAGA,7430
20,ATCATCTAGGAGACAGGATGTGGTTAGGGTGTTAAA,7840

# Source: the supplement of paper PMC10681739
